# Laboratory results reported in PubChem BioAssay (NCI).
# Several values for one entry are separate records, joined by “and”; a condition that tells them apart may be missing. Equal entries are not always repeated. Compounds without any hit were thinned out: in the full panel of roughly 79,000, 15% have a hit. The source holds several records for some structures; these can differ, active in one and inactive in another. Activity calls are given as the source filed them. Cut-off read from the data, not from the text of the source: active = growth inhibition above about 70%; inactive = the rest.
# Legend:
# [1] = NCI Yeast Anticancer Drug Screen. Data for the rad50 strain (AID 155);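 note: 0% = growth of vehicle-only cultures of the same strain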; conditions: S. cerevisiae rad50 strain growth inhibition; at 50.0 µM; stronger effect = higher value
# How it was run: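 DNA repair mutant yeast, compound exposure, growth read-out; inhibition is taken relative to vehicle.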
# [2] = NCI Yeast Anticancer Drug Screen. Data for the mec2-1 strain (AID 157); conditions: S. cerevisiae mec2-1 strain, at 50.0 µM, stronger effect = higher value
# How it was run: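 Yeast mec2-1 mutant treated with compound. Readout: growth inhibition vs vehicle controls.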
# [3] = NCI Yeast Anticancer Drug Screen. Data for the sgs1 mgt1 strain (AID 161);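 note: 0% = growth of cultures given vehicle only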; conditions: S. cerevisiae sgs1 mgt1 strain, at 50.0 µM, stronger effect = higher value
# How it was run: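 Mutant yeast exposed to compound; growth scored against vehicle-only wells.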
# [4] = NCI Yeast Anticancer Drug Screen. Data for the cln2 rad14 strain (AID 165);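 note: 0% = growth equal to vehicle treated cultures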; conditions: S. cerevisiae cln2 rad14 strain, at 50.0 µM, stronger effect = higher value
# How it was run: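 cln2 rad14 yeast strain; compound exposure; growth inhibition read vs vehicle controls.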
# [5] = NCI Yeast Anticancer Drug Screen. Data for the bub3 strain (AID 167); conditions: S. cerevisiae bub3 mutant strain, at 50.0 µM, stronger effect = higher value
# How it was run: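 In this screen, a yeast mutant lacking normal mitotic checkpoint function is challenged with compound. Relative growth versus vehicle gives the inhibition value.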
# [6] = NCI Yeast Anticancer Drug Screen. Data for the mlh1 rad18 strain (AID 175); conditions: S. cerevisiae mlh1 rad18 strain growth inhibition; at 50.0 µM; stronger effect = higher value
# How it was run: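 Yeast w/ defined DNA-repair lesions; compound exposure; growth vs vehicle controls → % inhibition.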
SMILES,growth inhibition [1],growth inhibition [2],growth inhibition [3],growth inhibition [4],growth inhibition [5],growth inhibition [6]
Nc1nc(N)c(Br)c(=O)[nH]1,-11.3% (inactive) and 9% (inactive),-36.4% (inactive) and -24.6% (inactive),-11.3% (inactive) and -38.1% (inactive),12.2% (inactive) and -83.6% (inactive),-10.9% (inactive) and -13.3% (inactive),-6.75% (inactive) and -21.4% (inactive)
Cc1ccc2ccccc2[n+]1C,31.9% (inactive) and -24.6% (inactive),-7.45% (inactive) and -34.3% (inactive),-1.25% (inactive) and -16.4% (inactive),-36.9% (inactive) and 1.2% (inactive),-1.5% (inactive) and -26.8% (inactive),-5.4% (inactive) and -20.4% (inactive)
O=C(c1ccco1)C(O)c1ccco1 (stereo unspecified),18.4% (inactive) and -8.55% (inactive),-12.6% (inactive) and -3.75% (inactive),1.55% (inactive) and 11.1% (inactive),3.95% (inactive) and -7.7% (inactive),15.7% (inactive) and 1.55% (inactive),-0.05% (inactive) and -12.2% (inactive)
COc1ccc2c(c1OC)C(=O)N1C2=Cc2c(cc3c(c2OC)OCO3)CC1N(C)C (stereo unspecified),16.7% (inactive) and 30.1% (inactive),-26.1% (inactive) and 33.8% (inactive),39.9% (inactive) and 57.1% (inactive),12.3% (inactive) and 13% (inactive),-11.8% (inactive) and 17.6% (inactive),12.7% (inactive) and 41.2% (inactive)
CCOC(=O)CNC(=O)c1ccccc1,3.7% (inactive) and -12.2% (inactive),-7% (inactive) and -36.4% (inactive),-9.55% (inactive) and -7.05% (inactive),-8% (inactive) and -13.8% (inactive),-2.35% (inactive) and 27.1% (inactive),-1% (inactive) and -4.65% (inactive)
CC(=O)OC1OC(C)C(OC(C)=O)C(OC(C)=O)C1OC(C)=O (stereo unspecified),6.8% (inactive) and 1.65% (inactive),-4.1% (inactive) and 1.8% (inactive),-5.85% (inactive) and 11.7% (inactive),-0.15% (inactive) and 4.05% (inactive),4.5% (inactive) and -4.2% (inactive),-15.6% (inactive) and 10.3% (inactive)
O=C1Nc2c(cc([N+](=O)[O-])cc2[N+](=O)[O-])C1=O,-8.6% (inactive) and 3.1% (inactive),7.6% (inactive) and -0.75% (inactive),-5.1% (inactive) and 2.05% (inactive),-0.05% (inactive) and -12.1% (inactive),-2.4% (inactive) and 3.95% (inactive),-1.1% (inactive) and 2.6% (inactive)
C/C=C(\Br)C(=O)O,-8.1% (inactive) and 24.1% (inactive),-10.7% (inactive) and -5.4% (inactive),1.7% (inactive) and 0.25% (inactive),-10.1% (inactive) and -19.2% (inactive),-15.1% (inactive) and 5.8% (inactive),9.25% (inactive) and 12.8% (inactive)
Cc1cc(C)c(C(=O)C(C)C(c2ccccc2)c2ccc(Cl)cc2)c(C)c1 (stereo unspecified),-16.4% (inactive) and -14.6% (inactive),-19.2% (inactive) and -5.7% (inactive),-12.8% (inactive) and -16.1% (inactive),17.8% (inactive) and -2.55% (inactive),-8.7% (inactive) and -10.6% (inactive),-15.2% (inactive) and -2.45% (inactive)
COC(=O)C1OC(O[C@H]2CC[C@]3(C)[C@H]4CC=C5[C@@H]6CC(C)(C)CC[C@]6(C(=O)OC6OCC(O)C(O)C6OC6OC(C)C(OC7OCC(O)C(OC8OCC(O)C(O)C8O)C7O)C(OC7OCC(O)C(O)C7O)C6O)CC[C@@]5(C)[C@]4(C)CC[C@H]3C2(C)C)C(O)C(OC2OCC(O)C(O)C2O)C1O (stereo partly specified),18.1% (inactive) and 22.6% (inactive),7.8% (inactive) and 16.5% (inactive),18.6% (inactive) and 23.1% (inactive),18.1% (inactive) and 18.7% (inactive),30.2% (inactive) and 22.7% (inactive),26.2% (inactive) and 38% (inactive)
O=C1CC2(CC=CCC23OCCO3)CC(CI)O1 (stereo unspecified),-14.1% (inactive) and 7.75% (inactive),-8.25% (inactive) and -1.25% (inactive),3.1% (inactive) and 24.8% (inactive),5.9% (inactive) and 5.1% (inactive),-10.2% (inactive) and 10.9% (inactive),10.7% (inactive) and 9.55% (inactive)
Cc1[nH]n(-c2ccc(S(=O)(=O)O)cc2)c(=O)c1N=Nc1ccccc1,-0.4% (inactive) and -2.2% (inactive),6.55% (inactive) and -21.9% (inactive),-10% (inactive) and 2.1% (inactive),0.95% (inactive) and 8.8% (inactive),10.8% (inactive) and 4.1% (inactive),-0.6% (inactive) and 15.1% (inactive)
CC1(C)OCC(C2OC(C)(C)OC2C2OC(O)C=CC2=O)O1 (stereo unspecified),19.8% (inactive) and 18.5% (inactive),18.9% (inactive) and 2.1% (inactive),24.6% (inactive) and 6.5% (inactive),9.05% (inactive) and -4.9% (inactive),24.9% (inactive) and 10.9% (inactive),20.3% (inactive) and 10.6% (inactive)
Cc1ccc(C(=O)/C=C/c2ccc3c(c2)OCO3)cc1,-6.75% (inactive) and 8.6% (inactive),16% (inactive) and -4.7% (inactive),13.6% (inactive) and 21.4% (inactive),-8.95% (inactive) and -1.75% (inactive),29.4% (inactive) and 25.3% (inactive),15.4% (inactive) and 37% (inactive)
COc1ccc2c(c1)-c1nn(CCCN(C)C)c3ccc([N+](=O)[O-])c(c13)N2,76.2% (active) and 67.2% (inactive),8% (inactive) and 12.3% (inactive),23.9% (inactive) and -28.4% (inactive),10.7% (inactive) and 20.6% (inactive),27.8% (inactive) and -60.1% (inactive),39.7% (inactive) and 28.5% (inactive)
CCOC(=O)C(=Cc1ccco1)C(=O)OCC,38.5% (inactive) and 10.2% (inactive),37.1% (inactive) and -24.6% (inactive),7.75% (inactive) and -0.5% (inactive),23.8% (inactive) and 8.8% (inactive),-4.65% (inactive) and -9.25% (inactive),19.8% (inactive) and -19.1% (inactive)
NNc1nc2c(N)ncnc2n1C1OC(CO)C(O)C1O (stereo unspecified),-7% (inactive) and 14% (inactive),-5.05% (inactive) and 15.8% (inactive),17.4% (inactive) and 4.95% (inactive),-21.1% (inactive) and 15.2% (inactive),14.8% (inactive) and 13.1% (inactive),-5.95% (inactive) and 10.6% (inactive)
CCC(C(=O)O)C(=O)O.[NH-]CC[NH-].[Pt+2],-23.6% (inactive) and -13.2% (inactive),-8% (inactive) and -3.95% (inactive),-8.05% (inactive) and -16.4% (inactive),-29.4% (inactive) and -13.5% (inactive),1.3% (inactive) and 2% (inactive),-10.8% (inactive) and -24% (inactive)
O=CC(O)C(O)C(OC1OC(CO)C(O)C(O)C1O)C(O)CO (stereo unspecified) (tested in a mixture with another compound),89.5% (active) and 38% (inactive),96.5% (active) and 36.4% (inactive),94.3% (active) and 55.4% (inactive),93.8% (active) and 78.4% (active),98.2% (active) and 80.7% (active),95.3% (active) and 49.9% (inactive)
CC(=O)N(O)CCCCCNC(=O)CCC(=O)N(O)CCCCCNC(=O)CCC(=O)N(O)CCCCCN,12.6% (inactive) and 8% (inactive),-9.65% (inactive) and -0.45% (inactive),2.1% (inactive) and -5.3% (inactive),6.9% (inactive) and 5.75% (inactive),9.55% (inactive) and 0.5% (inactive),11.4% (inactive) and 4.05% (inactive)
C/C(=N\NC(=O)c1ccncc1)c1ccc(F)cc1,3.95% (inactive) and -7.7% (inactive),9.55% (inactive) and -14.3% (inactive),4.15% (inactive) and -16.4% (inactive),3.85% (inactive) and 0.7% (inactive),5.5% (inactive) and -28.4% (inactive),14.3% (inactive) and -4.6% (inactive)
